This passage reports Potency and activity change, negative = cytotoxicity results from PubChem BioAssay (Tox21).

Results filed as inconclusive are left out. Entries that show only a call come without a potency. A number with no mark means an inactive call. The source made the active and inactive calls. The call rests on the fitted dose curve; in most records, active means well fitted cell-killing curve with a large enough effect in the repeat runs; inconclusive means weak or mixed curves, or effect the other way; inactive means flat fitted curve, though single readings scatter.

The assay in a line: cAMP Responsive Elements (CRE) small molecule agonists, cell-based qHTS assay: qHTS cell viability counter screen (AID 2060914). Further: nearly all actives have a fitted effect of over 50% in size. Particulars: CRE-bla HEK293T viability, CellTiter-Glo luminescence, 5 h; series mostly up to 92.4 µM. The text has this:
National Center for Advancing Translational Sciences [NCATS]
Division of Preclinical Innovation [DPI]
U.S. Environmental Protection Agency [EPA]
National Institutes of Environmental Health Sciences [NIEHS]
National Toxicology Program [NTP]
U.S. Food and Drug Administration [FDA]
CREB (cyclic-AMP Responsive Element Binding Protein) is a cellular transcription factor. It binds to certain DNA sequences called cAMP Responsive Elements (CRE) and regulates the transcription of the genes. […] This cell line can be used to find agonists/antagonists of the cyclic AMP signaling pathway. The activation of the report gene under culture conditions can be detected by fluorescence intensity. This cell line has been used to screen the Tox21 10K compound library to identify agonists that induce oxidative stress. The cytotoxicity of the Tox21 compound library against the CRE-bla cell line was tested in parallel by measuring the cell viability using CellTiter-Glo assay (Promega, Madison, WI) in the same wells.
Tox21 Assay Protocol Summary:
CRE-bla Hek 293T cells were suspended in assay medium (DMEM containing 10% dialyzed FBS, 0.1 mM NEAA, 1 mM sodium pyruvate and 25 mM HEPES) and dispensed at 2,000 cells/5 uL /well into 1536-well black wall/clear bottom plates using a Multidrop Combi (ThermoFisher Scientific, Waltham, MA) dispenser. After the assay plates were incubated at 37 C/5% CO2 for 18 hrs, 23 nL of compounds dissolved in DMSO, positive controls or DMSO only was transferred to the assay plate by a pintool workstation (Kalypsys, San Diego, CA). After the plates were incubated at 37 C/5% CO2 for 3 hrs, 1 uL of LiveBLAzer B/G FRET substrate (Invitrogen, Carlsbad, CA) was added to each well using Bioraptr Flying Reagent Dispenser (FRD, Aurora Discovery, San Diego, CA). The plates were incubated at room temperature for 2 h, then fluorescence intensities were measured using an Envision plate reader (PerkinElmer, Shelton, CT) at Excitation 405nm, Emission 460nm and 530nm. The % activity was determined from the ratio of 460nm/530nm. For cell viability readout that measures cytotoxicity, 4 uL /well of CellTiter-Glo reagent was added into the assay plates using Bioraptr FRD. After 30 min incubation at room temperature, the luminescence intensity in the assay plates was measured using a ViewLux (PerkinElmer, Shelton, CT) plate reader.
A general note: In qHTS, concentration-response curves come from the screen itself.
For the molecule `NS(=O)(=O)c1ccc(N2CCCCS2(=O)=O)cc1`, the Potency entry is “inactive”.
The same measure, in the same setting: for `CC(=O)OC/C=C(\C)CC/C=C(\C)CCC=C(C)C` the value was “inactive”; for `CCOC(=O)/C=C/C(=O)OCC`, “inactive”; for `OCC1CCCO1` (stereo not given), “inactive”.
Consider `O=C(O)c1ccccc1-c1ccc(C(F)(F)F)cc1`, for which the Potency entry is “inactive”.
Same read-out and setting: for `CC1=CC(=O)CC(C)(C)C1` the value was “inactive”; for `C=CCCC=C`, “inactive”.
For `CCOC(=O)C1=C(C)NC(C)=C(C(=O)OC)C1c1cccc([N+](=O)[O-])c1` (stereo not given), the Potency result is “inactive”.
Same read-out and setting: for `Cc1cc(S(=O)(=O)O)ccc1N=Nc1c(O)ccc2ccccc12` the value was “inactive”; for `OC[C@@H](O)[C@@H](O)[C@H](O)[C@@H](O)CO`, “inactive”; for `C[C@H]1C[C@H]2[C@@H]3CCC4=CC(=O)C=C[C@]4(C)[C@@]3(F)[C@@H](O)C[C@]2(C)[C@@]1(O)C(=O)COP(=O)(O)O`, “inactive”.
On the same count and under the same terms, for `Cc1ccccc1S(N)(=O)=O` the value was “inactive”; for `c1ccc(CSCc2ccccc2)cc1`, “inactive”; for `CC(CN)CC(C)(C)CCN` (stereo not given), “inactive”.
As for `C=C[Si]1(C)O[Si](C)(C=C)O[Si](C)(C=C)O[Si](C)(C=C)O1` (stereo not given), the Potency entry was “inactive”.
With `CCC(=O)OC(=O)CC`, the Potency result is “inactive”.
On the same count and under the same terms, for `CC(NC(CCc1ccccc1)C(=O)O)C(=O)N1C(=O)N(C)CC1C(=O)O` (stereo not given) the value was “inactive”.
Still for that read-out and setting: for `OCc1cccc(Oc2ccccc2)c1` the value was “inactive”; for `CO`, “inactive”.
On the same count and under the same terms, to `Clc1cc(Cl)c(Cl)cc1Cl` belongs “inactive”; to `Nc1ccc(C(=O)O)cc1`, “inactive”.
`O=C1Cc2ccccc2N1c1c(Cl)cccc1Cl`: the Potency entry was “inactive”.
Regarding `CC(C)(Oc1ccc(C2CC2(Cl)Cl)cc1)C(=O)O` (stereo not given), the Potency result is “inactive”.
On the same count and under the same terms, for `NC(=O)c1cccc([N+](=O)[O-])c1` the value was “inactive”; for `CC1(C)C(=O)N(CO)C(=O)N1CO`, “inactive”.
On the same count and under the same terms, to `CCC(C)N` (stereo not given) belongs “inactive”; to `Oc1cccc(O)c1O`, “inactive”.
Same read-out and setting: to `C[C@H](CCC(=O)O)[C@H]1CC[C@H]2[C@@H]3[C@H](O)C[C@@H]4C[C@H](O)CC[C@]4(C)[C@H]3C[C@H](O)[C@]12C` belongs “inactive”; to `Cc1occc1C(=O)Nc1ccc(C(=O)N2CCC(F)(F)/C(=C\C(=O)N3CCC(N4CCCCC4)CC3)c3ccccc32)cc1`, “inactive”.
In the case of `O=c1[nH]c(=O)n([C@H]2C[C@H](O)[C@@H](CO)O2)cc1I`, the Potency entry is “inactive”.
Regarding `Cc1c(C)c2c(c(C)c1OC(=O)CCC(=O)O)CC[C@@](C)(CCC[C@H](C)CCC[C@H](C)CCCC(C)C)O2`, the Potency result is “inactive”.
Same read-out and setting: to `N[C@H](C(=O)O)[C@@H](O)c1ccc(O)c(O)c1` belongs “inactive”; to `NC(=O)COCCN1CCN(C(c2ccccc2)c2ccc(Cl)cc2)CC1` (stereo not given), “inactive”; to `O=C(O)c1ccccc1[N+](=O)[O-]`, “inactive”.
For the molecule `CN(C)C(=O)NC1(c2ccccc2)CCN(CCC[C@]2(c3ccc(Cl)c(Cl)c3)CCCN(C(=O)c3ccccc3)C2)CC1`, the activity change, negative = cytotoxicity was -0.87% [at 18.9 µM].
For the molecule `Cc1cccc(C)c1`, the Potency result is “inactive”.
Same read-out and setting: for `O=C(CCC1CCN(Cc2ccccc2)CC1)c1ccc2c(c1)NCCCC2` the value was “inactive”; for `O=C1CCc2cc(OCCCCc3nnnn3C3CCCCC3)ccc2N1`, “inactive”; for `CCCCOC(=O)CC`, “inactive”.
The same measure, in the same setting: for `Nc1cc(S(=O)(=O)O)cc2cc(S(=O)(=O)O)cc(O)c12` the value was “inactive”.
